Bioassay records as filed in PubChem.
Pf growth 48h: P. falciparum growth inhibition at 48 hours (one generation); AID 504832; P. falciparum luciferase growth in erythrocytes, 48 h; 310,000 tested, 5.9% active; Potency, µM (titrated, usually from 28.7 µM), actives largely listed as inhibitors
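Parasite viability was followed by luminescence of a genomically integrated firefly luciferase. Cultures held 0.1% parasitemia at 2% hematocrit (final), incubated under 5% CO2 at 37 C.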
Pf growth 96h: P. falciparum growth inhibition at 96 hour, primary screen for plastid delayed-death inhibitors; P. falciparum luciferase reporter growth, 96 h; 320,000 tested, 6.9% active; Potency, µM (top dose mostly 28.7 µM), actives largely listed as inhibitors; AID 504834
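Luminescence readout: decreased luciferase signal marks inhibited growth of reporter-expressing P. falciparum in infected red cells (2% hematocrit, 0.05% parasitemia final), exposed to compound two generations (96 h, 37 C, 5% CO2).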
SARS PLpro yeast: SARS-CoV PLP inhibition in yeast. S. cerevisiae expressing SARS-CoV PLpro, growth rescue. Potency, µM (top dose mostly 32.9 µM), most hits filed as activators. 330,000 tested, 0.19% active. AID 485353; calls by dose curve; also: nearly all actives have a fitted effect of over 55% in size
RE007 growth inh: less growth of the S. pombe RE007 Vpr strain | S. pombe RE007 Vpr strain, BacTiter-Glo ATP luminescence, 24 h | Potency, µM (titrated, usually from 92.2 µM), usual class: inhibitors | 360,000 tested, 0.21% active | AID 651644; active = well fitted falling curve with a large enough effect; inconclusive = small, poorly fitted or top-dose-only effect; inactive = no such curve, though single readings can be large or run the other way; also: nearly all actives have a fitted effect of over 50% in size
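Fission yeast RE007 carrying one integrated HIV-1 vpr copy, seeded at OD 0.01 in PMG+AL medium with 23 nL pinned compound. Grown 24 h at 30 degrees; viability read by BacTiter-Glo luminescence after 5 min.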
NS1 function inh: inhibitors of influenza NS1 protein function; 270,000 tested, 0.4% active; Potency, µM (series often up to 46.1 µM); calls by dose curve; also: actives are rising curves; nearly all actives have a fitted effect of over 50% in size
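OD600 was taken as the measure of yeast growth restored by compound in an NS1-expressing S. cerevisiae strain. Cells had been washed out of glucose medium and diluted 1:100 into galactose -URA medium, pH 6.0.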
Large screens that a line does not name were inactive. Shown are actives, neighbours in structure and some others; about 9.5% of the full set was active somewhere. Unless noted, calls follow the shape of the dose curve; as a rule, active = well fitted inhibition curve with a large enough effect; inconclusive = small, poorly fitted or top-dose-only effect, or another doubt; inactive = no such curve, though single readings can be large or run the other way.

CN(C)S(=O)(=O)c1ccc(Cl)c(C(=O)Nc2cccc3ncccc23)c1	none
COC(=O)C1=C(C)NC(=S)NC1c1ccc(-c2cc(Cl)ccc2Cl)o1 (stereo unspecified)	Pf growth 48h 12µM, Pf growth 96h inconclusive
Cc1ccc(C(=O)NNC(=O)c2ccc(S(=O)(=O)N(C)c3ccccc3)cc2)cc1	none (no result: NS1 function inh)
O=C(NCC1CCCO1)C(c1ccc(F)cc1)N(CCCN1CCOCC1)C(=O)c1ccc(-c2ccccc2)[nH]1 (stereo unspecified)	Pf growth 48h 13.1µM (no result: NS1 function inh)
CCN(CC(=O)Nc1ccc(S(=O)(=O)N2CCCCC2)cc1)Cc1ccccc1	Pf growth 48h inconclusive, Pf growth 96h inconclusive (no result: NS1 function inh)
COc1cc(-c2cc(C(=O)N(C)Cc3ccccc3)c3ccccc3n2)cc(OC)c1OC	Pf growth 48h 13µM, Pf growth 96h inconclusive
CN1CCN(c2ccc(S(=O)(=O)N3CCCCC3)cc2NC(=O)COc2cccc(Cl)c2)CC1	Pf growth 48h 10µM, Pf growth 96h inconclusive (no result: NS1 function inh)
CC(C)C(c1nnnn1Cc1ccc(F)cc1)N1CCN(C(=O)c2ccco2)CC1 (stereo unspecified)	Pf growth 48h inconclusive, Pf growth 96h 13.1µM
O=C(NCCCn1ccnc1)c1nn2c(C(F)(F)F)cc(-c3ccccc3)nc2c1Cl	Pf growth 48h 15µM (no result: NS1 function inh)
Cc1cc2cc(CN(Cc3ccc4c(c3)OCO4)Cc3nnnn3C3CCCC3)c(=O)[nH]c2cc1C	Pf growth 48h inconclusive
Cc1sc(NC(=O)c2ccco2)c(C(c2ccncc2)N2CCOCC2)c1C (stereo unspecified)	Pf growth 48h 10µM, Pf growth 96h inconclusive
COc1ccc(NC(=O)COc2cccc(C(F)(F)F)c2)cn1	Pf growth 48h inconclusive (no result: NS1 function inh)
COc1cc2c(cc1OC)n(CC(=O)NC1CCCCCC1)n1c(C)cc(=O)nc21	Pf growth 96h 5.9µM
C=CCn1c(SCC(=O)NCC2CCCO2)nnc1-c1ccccc1 (stereo unspecified)	none
CC(Oc1cccnc1[N+](=O)[O-])C(=O)Nc1ccc(Cl)cn1 (stereo unspecified)	none (no result: NS1 function inh)
Cc1ccc(-n2c(Cc3cccn3C)nnc2SCC(=O)NCc2ccco2)cc1	Pf growth 48h 8.3µM, NS1 function inh inconclusive
O=C1c2ccccc2CCCC12N=NCC2c1cccc2ccccc12 (stereo unspecified)	Pf growth 48h 2.62µM, Pf growth 96h 1.85µM
CCN(CC(=O)NC(C)(C)C)C(=O)c1ccccc1SCC(=O)NC1CCCCCCC1	Pf growth 48h 10µM, Pf growth 96h inconclusive (no result: SARS PLpro yeast)
Cc1ccc(S(=O)(=O)Nc2ccc3c(c2)nc(CCN2CCN(c4ccccn4)CC2)n3C)cc1	Pf growth 48h inconclusive, Pf growth 96h inconclusive
CC1(C(=O)NS(=O)(=O)c2ccc(C#N)cc2)CCN1C(=O)CC1CCCCC1 (stereo unspecified)	none (no result: Pf growth 48h, Pf growth 96h, SARS PLpro yeast, NS1 function inh)
Cc1noc(C)c1COC(=O)c1csc2c1CCC(C)C2 (stereo unspecified)	Pf growth 48h 12µM, Pf growth 96h inconclusive (no result: NS1 function inh)
COc1ccc(C2CC(c3ccc4ccccc4c3)=NN2C(=O)CN2C(=O)CCC2=O)cc1 (stereo unspecified)	Pf growth 48h 9.3µM, Pf growth 96h inconclusive (no result: NS1 function inh)
Cc1sc(NC(=O)C2=COCCO2)c(C(N)=O)c1C	none (no result: NS1 function inh)
CCN(CC)CCNC(=S)NC(=O)c1cn(-c2ccccc2)nc1-c1ccc(OC)cc1	Pf growth 48h inconclusive (no result: NS1 function inh)
CCCN(C(=O)COC(=O)CC1CCCCC1)c1c(N)n(Cc2ccccc2)c(=O)[nH]c1=O	Pf growth 48h 8.3µM, Pf growth 96h inconclusive (no result: NS1 function inh)
CCc1ccc2[nH]c(=O)c(CN(Cc3nnnn3C3CCCC3)C3CCCCC3)cc2c1	Pf growth 48h 8.28µM
COc1ccc(NC(=S)NCCc2c(C)[nH]c3ccc(OC)cc23)cc1	Pf growth 48h inconclusive (no result: NS1 function inh)
Cc1csc(SCC(=O)Nc2cc(C(C)(C)C)nn2-c2ccccc2)n1	Pf growth 48h 7.38µM, Pf growth 96h inconclusive
Cc1nc(N)ncc1-c1ccc2c(c1)OCO2	none (no result: Pf growth 48h)
COc1ccccc1N1C(=O)S/C(=C\c2cc(C)n(C)c2C)C1=O	none
COc1ccc(NC(=O)c2ccccc2OCc2ccc(F)cc2)c(OC)c1	Pf growth 48h inconclusive, Pf growth 96h inconclusive
CCCc1cc2c(=O)c(-c3cscn3)c(C(=O)OCC)oc2cc1O	none (no result: NS1 function inh)
COc1cc(N2C(=O)C=CC2=O)c(OC)cc1Cl	Pf growth 48h inconclusive, Pf growth 96h inconclusive, RE007 growth inh 40µM
O=C1CN(C(=O)CNCc2ccccc2)c2ccccc2N1	none
